Assay [1] in a line: NCI Yeast Anticancer Drug Screen. Data for the rad50 strain (AID 155).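 Also: 0% = growth of vehicle-only cultures of the same strain.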 As to conditions: S. cerevisiae rad50 strain growth inhibition; at 50.0 µM; active compounds read high. Summed up: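 Genetically altered yeast (DNA repair pathway); compound treatment; growth inhibition vs vehicle ctrl.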
Assay [2] in a line: NCI Yeast Anticancer Drug Screen. Data for the mec2-1 strain (AID 157). The settings on record: S. cerevisiae mec2-1 strain, at 50.0 µM, active compounds read high. Summed up: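 mec2-1 yeast strain, carrying an alteration in DNA damage repair or cell cycle control, was exposed to compounds; growth inhibition was measured relative to vehicle-treated controls.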
Assay [3] is described as follows: NCI Yeast Anticancer Drug Screen. Data for the sgs1 mgt1 strain (AID 161).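 Also: 0% = growth of cultures given vehicle only.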 As to conditions: S. cerevisiae sgs1 mgt1 strain, at 50.0 µM, active compounds read high. An outline of the steps: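 Compounds are added to genetically altered yeast, and growth is compared with cultures given vehicle alone to give percent inhibition.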
Assay [4] can be described thus: NCI Yeast Anticancer Drug Screen. Data for the cln2 rad14 strain (AID 165).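 Also: 0% = growth equal to vehicle treated cultures.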 As to conditions: S. cerevisiae cln2 rad14 strain, at 50.0 µM, active compounds read high. An outline of the steps: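 Yeast carrying cln2 and rad14 alterations (cell cycle control and DNA damage repair) were exposed to compounds. Growth inhibition was measured against vehicle-treated controls.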

Assay [5] is described as follows: NCI Yeast Anticancer Drug Screen. Data for the bub3 strain (AID 167). As to conditions: S. cerevisiae bub3 mutant strain, at 50.0 µM, active compounds read high. Summed up: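 Yeast carrying a defined mutation is treated with each compound, and growth is compared with that of vehicle-exposed cells to give inhibition.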
Assay [6] in a line: NCI Yeast Anticancer Drug Screen. Data for the mlh1 rad18 strain (AID 175). As to conditions: S. cerevisiae mlh1 rad18 strain growth inhibition; at 50.0 µM; active compounds read high. An outline of the steps: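 Growth inhibition of the yeast strain was measured after compound exposure and expressed relative to vehicle-treated controls. The strain carries defined defects in DNA damage repair.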

This is part of a sample that, as a whole, favours compounds with a hit. Of some 79,000 tested, about 15% had one in any assay. Values without a mark were called inactive. Active and inactive are the calls of the source. Rule as the data show it: active = growth inhibition above about 70%; inactive = the rest.

Consider 21 compounds from PubChem BioAssay (NCI).

Regarding `Cn1c(=O)c2c(n(C)c1=O)[n+]([O-])c([N+]1([O-])CCOCC1)n2C`, the growth inhibition in assay [1] is -3.85%; in assay [2], -6.3%; in assay [3] it was -0.6%; in assay [4], -24.9%; in assay [5], -4.15%; in assay [6], 3.2%.
As for `CCOC(=O)C(C(=O)OCC)c1cnc2ccccc2c1Cl`, the growth inhibition is -0.7% in assay [1]; -9.45% in assay [2]; 6.55% in assay [3]; -40.5% in assay [4]; -4.5% in assay [5]; 2.85% in assay [6].
With `Nc1cc(Cl)ccc1S(=O)(=O)O`, the growth inhibition is -7.1% in assay [1]; -1.8% in assay [2]; 2.1% in assay [3]; -48.8% in assay [4]; -15.1% in assay [5]; -4.4% in assay [6].
With `N#CCCNC=O`, the growth inhibition in assay [1] was -7.15%; in assay [2] it was 0.4%; in assay [3], -8.7%; in assay [4] it was -7%; in assay [5] it was 6.3%; in assay [6], -4.95%.
Consider `CCCC[n+]1cccc(C(N)=O)c1`, for which the growth inhibition was -3.55% in assay [1]; -19.9% in assay [2]; 3.35% in assay [3]; 0.4% in assay [4]; 12.8% in assay [5]; -2.15% in assay [6].
On to `CCN(CC)C(N)=Nc1cc2ccccc2c2ccccc12`, for which the growth inhibition was -16.5% in assay [1]; -22.8% in assay [2]; -16.9% in assay [3]; -45.5% in assay [4]; 8.55% in assay [5]; 5.25% in assay [6].
Take `CCCCCCCCCc1ccc(OCCOC(=O)OCCOc2ccc(CCCCCCCCC)cc2)cc1`: the growth inhibition was 40.9% in assay [1]; -21.9% in assay [2]; 16% in assay [3]; 13.8% in assay [4]; 4.4% in assay [5]; 31.6% in assay [6].
Turning to `COC(=O)C1CSC(C)(C)N1` (stereo unspecified), the growth inhibition was 10.6% in assay [1]; -8.55% in assay [2]; -1.5% in assay [3]; -0.95% in assay [4]; -7.35% in assay [5]; 4.35% in assay [6].
Take `COc1ccn(C2OC(=O)C(C)(C)C2=O)c(=O)n1` (stereo unspecified): the growth inhibition is -0.4% in assay [1]; -15.4% in assay [2]; 0.55% in assay [3]; -1.2% in assay [4]; -9.4% in assay [5]; -12.6% in assay [6].
As to `O=C(CCCc1ccccc1)OCC(=O)c1ccc(-c2ccccc2)cc1`, the growth inhibition in assay [1] was 19.4%; in assay [2] it was 6.45%; in assay [3], 11.2%; in assay [4], 3.45%; in assay [5], 12.8%; in assay [6], 14.6%.
Turning to `COc1ccc2ccccc2c1NC(C)=O`, the growth inhibition is 0.2% in assay [1]; 5.95% in assay [2]; -0.7% in assay [3]; -21.8% in assay [4]; -1.6% in assay [5]; -10.5% in assay [6].
In the case of `O=C1C=C(Nc2nc(O)cc(=O)[nH]2)c2ccccc2C1=O`, the growth inhibition in assay [1] was 0.75%; in assay [2], 2.2%; in assay [3], 1.15%; in assay [4], -38.5%; in assay [5], -0.4%; in assay [6], 13.5%.
On to `CC1(CCN2CCCC2)NC(=O)NC1=O` (stereo unspecified), for which the growth inhibition was 15.9% in assay [1]; -20.3% in assay [2]; -5.25% in assay [3]; 1.05% in assay [4]; 3.4% in assay [5]; 10.9% in assay [6].
In the case of `CCCCCCCCCCCCCCCCC1=CC(=O)C=C(OC)C1=O`, the growth inhibition in assay [1] was 13.4%; in assay [2], 1.45%; in assay [3], 23.4%; in assay [4], -36%; in assay [5], -0.15%; in assay [6], 15.6%.
As for `O=C(O)CCCC#CCCCC(=O)O`, the growth inhibition was 10.4% in assay [1]; 4.5% in assay [2]; 2% in assay [3]; 17.3% in assay [4]; 25.8% in assay [5]; -13.7% in assay [6].
With `CC(C)N1C(=O)NC(=O)C12CCN(Cc1ccccc1)CC2`, the growth inhibition in assay [1] is -1.5%; in assay [2], -1.65%; in assay [3] it was -5.9%; in assay [4], -1.7%; in assay [5] it was 11.6%; in assay [6], -13.7%.
As to `O=P(O)(c1cc(Cl)cc(Cl)c1)c1cc(Cl)cc(Cl)c1`, the growth inhibition is 2.05% in assay [1]; -7.45% in assay [2]; 10.2% in assay [3]; -5.1% in assay [4]; -7.1% in assay [5]; -4.5% in assay [6].
As for `OC(CC1CCCCN1)c1ccc2c(c1)oc1ccccc12` (stereo unspecified), the growth inhibition was 71.7% (active) in assay [1]; 56.9% in assay [2]; 62.2% in assay [3]; 56.2% in assay [4]; 73.8% (active) in assay [5]; 75.6% (active) in assay [6].
On to `Nc1ncnc(N)c1NC(=O)CCCCc1ccccc1`, for which the growth inhibition in assay [1] is 4.25%; in assay [2], -12.2%; in assay [3], -13.2%; in assay [4], 4.8%; in assay [5], 1.4%; in assay [6], -5.9%.
Consider `O=C1OC2C(O1)C1(c3ccccc3)OC2(c2ccccc2)c2ccccc21` (stereo unspecified), for which the growth inhibition in assay [1] was -5.9%; in assay [2], 19.2%; in assay [3] it was 13.5%; in assay [4], -57.2%; in assay [5], 4.85%; in assay [6] it was 45.1%.
`COc1ccc(C=Nc2c(O)ccc3c2CCCC3)cc1OC`: the growth inhibition is 9.55% in assay [1]; 4.7% in assay [2]; -6.1% in assay [3]; -49.3% in assay [4]; 1.95% in assay [5]; 14.9% in assay [6].
